Results as given in the supplement of paper PMC5919970.
Structures can show the parent of a compound that is named as a salt. The full ranking holds about 2,000 compounds; the median of “fractional viability relative to vehicle” is about 0.92, and the lowest 2% start at about 0.11. This excerpt belongs to a sample that is enriched for the lowest values.

Tested on: TYKNU
Assay: fractional viability relative to vehicle; TYKNU is a high-grade serous ovarian cancer line; higher = less growth inhibition
Conditions: 72 h, genotype: OPA1 knockout (sgOPA1 #2)
Procedure, shortened: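 TYKNU control cells or lentiCRISPRv2 knockout derivatives were plated at 500 cells per well in duplicate into drug-stamped 384-well plates holding a ~2100-compound library at 2 or 10 μM. Culture was in RPMI 1640 with 10% FBS at 37 °C in 5% CO2, with 72 h of drug treatment. Viability was measured by Cell Titer Glo luminescence, and the averaged duplicate treatment wells were normalised to duplicate control wells at the same plate position.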

Compound	fractional viability (2uM)	fractional viability (10uM)
COc1ccc(C2=N[C@@H](c3ccc(Cl)cc3)[C@@H](c3ccc(Cl)cc3)N2C(=O)N2CCNC(=O)C2)c(OC(C)C)c1 [Nutlin-3a]	0.481	0.367
NC(=O)c1ccc(N(C(N)=O)c2c(F)cccc2F)nc1-c1ccc(F)cc1F	1.19	1.05
CC(=O)[C@]1(O)Cc2c(O)c3c(c(O)c2[C@@H](O[C@H]2C[C@H](N)[C@H](O)[C@H](C)O2)C1)C(=O)c1ccccc1C3=O [Idarubicin HCl]	0.56	0.0586
CCCCN1CCCC[C@H]1C(=O)Nc1c(C)cccc1C [Levobupivacaine HCl]	1.06	0.949
CS(=O)(=O)N1CCN(Cc2cc3nc(-c4cccc5[nH]ncc45)nc(N4CCOCC4)c3s2)CC1	0.824	0.658
CNCc1ccc(-c2cc(-c3nc(-c4ccc(S(=O)(=O)C(C)C)cc4)cnc3N)on2)cc1	0.792	0.849
CC[C@@]1(O)C(=O)OCc2c1cc1n(c2=O)Cc2cc3cc(O)ccc3nc2-1 [(S)-10-Hydroxycamptothecin]	0.179	0.157
CN1CCN(c2ccc3nc(-c4c(N)c5c(F)cccc5[nH]c4=O)[nH]c3c2)CC1 [Dovitinib (TKI-258, CHIR-258)]	0.815	0.25
NC(CO)(CO)CO [Trometamol]	0.883	0.842
O=C(O)c1ccc(-c2c[nH]c3ncc(-c4ccccc4)cc23)cc1C1CCCC1	0.98	1.11
Cc1cc(C(O)=C2C(=O)C(=O)N(CCCN3CCOCC3)C2c2ccncc2)ccc1OCc1ccccc1 (stereo not drawn)	0.973	0.814
CN1CCN(c2ccc3nc(-c4c(N)c5c(F)cccc5[nH]c4=O)[nH]c3c2)CC1 [Dovitinib (TKI258) Lactate]	0.815	0.0801
CCCCCCCc1ccc(CCc2cccc(O)c2C(=O)O)cc1	0.96	0.73
CCCCCCCCCCCCCCCCn1cc[n+](Cc2ccccc2)c1C	0.363	0.0434
CCOC(=O)N[C@@H]1CC[C@@H]2[C@@H](C1)C[C@H]1C(=O)O[C@H](C)[C@H]1[C@H]2/C=C/c1ccc(-c2cccc(F)c2)cn1 [Vorapaxar]	0.913	1.06
CC(=O)N1c2ccc(-c3ccc(C(=O)O)cc3)cc2[C@H](Nc2ccc(Cl)cc2)C[C@@H]1C	0.529	0.337
COC[C@H](NC(=O)c1cnc(C)s1)C(=O)N[C@@H](COC)C(=O)N[C@@H](Cc1ccccc1)C(=O)[C@@]1(C)CO1 [Oprozomib (ONX 0912)]	0.153	0.136
COc1ccc(C2=N[C@@H](c3ccc(Cl)cc3)[C@@H](c3ccc(Cl)cc3)N2C(=O)N2CCNC(=O)C2)c(OC(C)C)c1 [Nutlin-3]	0.858	0.623
COc1cc2c(cc1OC)CN(CCc1ccc(NC(=O)c3cc(OC)c(OC)cc3NC(=O)c3cnc4ccccc4c3)cc1)CC2 [Tariquidar]	0.891	0.459
C=CC(=O)Nc1cc(Nc2nccc(-c3c[nH]c4ccccc34)n2)c(OC)cc1N(C)CCN(C)C	0.542	0.0815
CC1(C)C=C(CN2C/C(=C\c3ccc(F)cc3)C(=O)/C(=C/c3ccc(F)cc3)C2)C(C)(C)N1O	0.837	0.79
N#C/C(=C\c1ccc(O)c(O)c1)C(=O)NCc1ccccc1 [AG-490 (Tyrphostin B42)]	1.03	1.08
O=C1[C@H](Cc2ccc(O)cc2)N2C(=O)CCN(C(=O)NCc3ccccc3)[C@H]2CN1Cc1cccc2ccccc12	0.962	0.449
Cn1ncnc1[C@H]1c2n[nH]c(=O)c3cc(F)cc(c23)N[C@@H]1c1ccc(F)cc1	0.905	0.986
Cc1nc(C#Cc2ccnc(Cl)c2)c(C)n1-c1ccc(OC(F)(F)F)cc1	1.08	0.815

Compound	fractional viability (2uM)	fractional viability (10uM)
CS(=O)(=O)CCNCc1ccc(-c2ccc3ncnc(Nc4ccc(OCc5cccc(F)c5)c(Cl)c4)c3c2)o1	1.05	0.369
O=C(Nc1ccccc1-c1cn2c(CN3CCNCC3)csc2n1)c1cnc2ccccc2n1	1.19	0.0331
CC(C)(C)C(=O)Nc1ccc2c(c1)C(=O)C(=O)c1ccccc1-2	0.181	0.0604
Oc1nc(-c2ccc(C(F)(F)F)cc2)nc2c1CSCC2	1.13	0.683
CN(C)CCOc1ccc(-c2nc(-c3ccncc3)c(-c3ccc4c(c3)CC/C4=N\O)[nH]2)cc1	0.833	0.0595
Cc1ccc(C(=O)N(CCCN)[C@@H](c2nc3cc(Cl)ccc3c(=O)n2Cc2ccccc2)C(C)C)cc1	0.71	0.309
NC(=O)N/N=C/c1ccc([N+](=O)[O-])o1 [Nitrofural]	1.55	1.47
Cc1[nH]c(/C=C2\C(=O)Nc3ccc(S(=O)(=O)N(C)c4cccc(Cl)c4)cc32)c(C)c1C(=O)N1CCN(C)CC1	1.37	0.133
O=[N+]([O-])c1ccc(Nc2nc(N3CCOCC3)nc(N3CCOCC3)n2)cc1	0.893	0.934
Clc1cccc(CN=C2Nc3ccccc3NC23CCNCC3)c1 [Liproxstatin-1]	0.816	0.729
COc1nccc(-c2c(-c3ccc(F)cc3)ncn2C2CCC(O)CC2)n1 (stereo not drawn)	0.999	0.786
CN(C)Cc1cccc(N=C(c2ccccc2)c2c(O)[nH]c3cc(C(=O)N(C)C)ccc23)c1	1.13	0.78
O=C1c2ccccc2C(=O)c2c1ccc(O)c2O [Alizarin]	1.19	0.838
Nc1nc(=S)c2ncn([C@H]3C[C@H](O)[C@@H](CO)O3)c2[nH]1	1.03	0.763
Cc1ccc(NC(=O)Nc2cc(C(F)(F)F)ccc2F)cc1Nc1ccc2c(c1)NC(=O)/C2=C\c1ccc[nH]1	0.83	0.932
O=C(NNc1nc2cc(F)ccc2n2cccc12)c1cnccn1	0.576	0.643
Nc1nc(Nc2ccc3c(c2)CCC(N2CCCC2)CC3)nn1-c1cc2c(nn1)-c1ccccc1CCC2 (stereo not drawn)	0.566	0.0864
C=CC(=O)N1C/C(=C\c2ccc([N+](=O)[O-])cc2)C(=O)/C(=C/c2ccc([N+](=O)[O-])cc2)C1	0.0989	0.111
CN1CCC(COc2cnc(-c3cccc(Cn4nc(-c5cccc(C#N)c5)ccc4=O)c3)nc2)CC1	0.78	0.216
Cc1coc2c1C(=O)C(=O)c1c-2ccc2c1CCCC2(C)C [Tanshinone IIA]	0.599	0.327
CCCc1cc2c(N3CCN(C4=NCC(C)(C)S4)CC3)ncnc2s1 [MI-2 (Menin-MLL Inhibitor)]	0.828	0.711
CC(=O)c1cc([N+](=O)[O-])c(Sc2cccc(Cl)c2Cl)s1	0.895	0.2
[I-].[K+] [Potassium Iodide]	1.07	0.971
CC(C)(C)OC(=O)Nc1ccc(-c2cc(C(=O)NCCCCCCC(=O)NO)no2)cc1	0.367	0.171
COc1cc2c(cc1OC)CC(=O)N(CCCN(C)C[C@H]1Cc3cc(OC)c(OC)cc31)CC2 [Ivabradine HCl]	1.02	0.967

Compound	fractional viability (2uM)	fractional viability (10uM)
COc1cccc2c1C(=O)c1c(O)c3c(c(O)c1C2=O)C[C@@](O)(C(C)=O)C[C@@H]3O[C@H]1C[C@H](N)[C@H](O)[C@H](C)O1 [Daunorubicin HCl]	0.568	0.108
CC(C)NCCCn1c(Sc2cc3c(cc2I)OCO3)nc2c(N)ncnc21	0.428	0.48
O=C(CSc1nc2c(c(=O)n1-c1ccccc1)SCC2)Nc1ccc(-c2ccccc2)cn1	1.09	0.948
CCCC(=O)Nc1cccc(NC(=O)c2ccccc2Br)c1	1	1.07
COc1cc(O)c(CC=C(C)C)c(O)c1C(=O)/C=C/c1ccc(O)cc1 [Xanthohumol]	0.841	0.772
Cc1noc(C)c1-c1ccc(-c2cc(C(N)=O)c(NC(N)=O)s2)c(O[C@H]2CCNC2)c1	0.847	0.778
O=C(N/N=C/c1cc(O)c(O)cc1O)c1cc2ccccc2cc1O [Dyngo-4a]	1.04	1.16
Clc1ccc(C2(c3ccc(-c4cn[nH]c4)cc3)CCNCC2)cc1	1.03	0.554
C=CC(=O)Nc1cccc(Sc2nc(Nc3ccc(N4CCN(C)CC4)cc3)ncc2Cl)c1	1.31	0.1
C[C@H]1COC2=C1C(=O)C(=O)c1c2ccc2c1CCCC2(C)C [Cryptotanshinone]	0.361	0.0832
C=CC(=O)Nc1cccc(Oc2nc(Nc3ccc(N4CCN(C)CC4)cc3OC)ncc2Cl)c1	0.964	0.766
N[C@H]1CC[C@H](N[C@@H]2C[C@H]2c2ccccc2)CC1	0.794	0.89
COc1cc(OC)c(C(=O)CCCN2CCCC2)c(OC)c1 [Buflomedil HCl]	0.851	0.685
COc1cc(N2CCC(N)CC2)ccc1Nc1ncc(Cl)c(-c2c[nH]c3ccccc23)n1	0.672	0.177
CC(C)C[C@@H](C=O)NC(=O)[C@H](CC(C)C)NC(=O)[C@H](CC(C)C)NC(=O)OCc1ccccc1	0.236	0.144
CNC1CCC(N(Cc2cccc(-c3ccncc3)c2)C(=O)c2sc3ccccc3c2Cl)CC1 (stereo not drawn) [Smoothened Agonist (SAG) HCl]	0.918	0.259
COc1ccc(CCc2nc3cc(-c4c(C)noc4C)ccc3n2C[C@H](C)N2CCOCC2)cc1Cl	0.813	0.639
O=C(COc1ccc(Cl)cc1)NC1CCC(NC(=O)COc2ccc(Cl)cc2)CC1 (stereo not drawn) [ISRIB (trans-isomer)]	1.09	0.976
CCOc1cn(-c2ccc(F)cc2C)nc1C(=O)Nc1ccc(Oc2ccnc3cc(OC)c(OC)cc23)c(F)c1	0.919	0.773
Cc1cccc(-c2[nH]c(C(C)(C)C)nc2-c2ccc3nccnc3c2)n1	1.28	1.26
CC(C=CC(=O)NO)=CC(C)C(=O)c1ccc(N(C)C)cc1 (stereo not drawn) [Trichostatin A (TSA)]	0.335	0.298
CC(C)(C)c1ccc(S(=O)(=O)NCc2ccc(C(=O)Nc3cccnc3)cc2)cc1	0.306	0.165
Cc1ccccc1CN1C2=NCCN2C(=O)C2=C1CCN(Cc1ccccc1)C2 [TIC10 Analogue]	0.878	0.768
C=CC(=O)Nc1ccc2ncnc(Nc3ccc(OCc4cccc(F)c4)c(Cl)c3)c2c1	0.742	0.0667
